Assay results as given in the supplement of paper PMC10981050.
Values joined by “and” are separate entries in the source; they are usually repeats but may differ in a detail not shown here. Identical values can stand only once. Counter-ions that a name gives are not always drawn.

What was measured:
Assay in all cases: cell viability relative to vehicle control; higher = less cytotoxic
Conditions in all cases: 10 µM
K562 = test system: K562
Outline: (§1)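 CRISPR-edited mutant clones and isogenic wild-type clones from four leukaemia lines were screened against Selleck bioactive, kinase and epigenetic probe libraries, with identity-inconsistent compounds excluded. Each compound was acoustically dispensed at a single 10 µM dose into 384-well plates holding 2000 cells in 50 µL medium per well. After 48 h the supernatant was removed and CellTiter-Glo luminescence was read. Viability was expressed as percent of the on-plate vehicle control and analysed in Genedata Screener.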

MARIMO = test system: MARIMO
Outline: as §1

MOLM14 = test system: MOLM14
Outline: as §1

OCI-AML2 = test system: OCI-AML2
Outline: as §1

| SMILES | cell viability (K562; SRSF2 genotype: SRSF2 P95H/wt) | cell viability (K562; SRSF2 genotype: SRSF2 wt/wt) [%] | cell viability (MARIMO; SRSF2 genotype: SRSF2 P95H/wt) [%] | cell viability (MARIMO; SRSF2 genotype: SRSF2 wt/wt) [%] | cell viability (MOLM14; SRSF2 genotype: SRSF2 P95H/wt) [%] | cell viability (MOLM14; SRSF2 genotype: SRSF2 wt/wt) [%] | cell viability (OCI-AML2; SRSF2 genotype: P95H/wt) [%] | cell viability (OCI-AML2; SRSF2 genotype: wt/wt) [%] |
| --- | --- | --- | --- | --- | --- | --- | --- | --- |
| CNS(=O)(=O)Nc1nccc(Cc2c(C)c3ccc(Oc4ncccn4)cc3oc2=O)c1F | 59.5% and 66.4% | 72.2 | 36 | 36.9 | 44.7 | 30.6 | 37.6 | 40.4 |
| NC(=O)c1cccc2cn(-c3ccc([C@@H]4CCCNC4)cc3)nc12 [MK-4827(Niraparib) tosylate] | 103% and 99.2% | 87.5 | 48.4 | 64.4 | 21.4 | 7.47 | 41.8 | 47.3 |
| Cc1cccc(C)c1NC(=O)c1cc(S(N)(=O)=O)c(Cl)cc1O [Xipamide] | 101% and 94.8% | 104 | 103 | 113 | 101 | 107 | 97.5 | 106 |
| C[N+]1(C)CCCC1C(=O)[O-] (centres undefined) [Stachydrine] | 99.9% and 99.1% | 105 | 97.3 | 100 | 99.6 | 104 | 106 | 102 |
| COc1cc2c(cc1O)[C@@H](Cc1ccc(O)c(Oc3ccc(C[C@@H]4c5cc(OC)c(OC)cc5CCN4C)cc3)c1)N(C)CC2 [Daurisoline] | 30.5% and 37.4% | 15.9 | 3.28 | 9.42 | 1.06 | 0.83 | 1.65 | 1.01 |
| N#CC(=Cc1cn(-c2ccccc2)c2ccccc12)C(=O)O | 111% and 90.4% | 93.5 | 86.3 | 94.5 | 89.2 | 97.2 | 91 | 95.4 |
| CC(=O)O[C@]1(C(C)=O)CC[C@H]2[C@@H]3C[C@H](C)C4=CC(=O)C=C[C@]4(C)[C@@]3(F)[C@@H](O)C[C@@]21C [Fluorometholone Acetate] | 93.4% and 95.3% | 85.4 | 96.4 | 105 | 97.6 | 93.5 | 99.5 | 113 |
| CN1CCC(COc2cnc(-c3cccc(Cn4nc(-c5cccc(C#N)c5)ccc4=O)c3)nc2)CC1 | 30.9% and 26.1% | 30.5 | 61.7 | 63.6 | 55.6 | 47.5 | 49.2 | 52.8 |
| COc1ccc(-c2nc(N3CCOCC3)c3sc(CN(C)c4ncc(C(=O)NO)cn4)cc3n2)cn1 | 1.16% and 7.95% | 2.68 | 1.32 | 2.78 | 0.39 | 0.45 | 0.79 | 1.17 |
| CC(C)(F)C[C@H](N[C@@H](c1ccc(-c2ccc(S(C)(=O)=O)cc2)cc1)C(F)(F)F)C(=O)NC1(C#N)CC1 [Odanacatib (MK 0822)] | 98.7% and 103% | 93.4 | 94.5 | 102 | 104 | 104 | 101 | 102 |
| O=C(O)c1ccc(Br)c(O)c1 [4-Bromo-3-hydroxybenzoic acid] | 105% and 104% | 104 | 100 | 110 | 100 | 107 | 99.3 | 108 |
| OC[C@H]1O[C@@H](Oc2cc(O)cc(/C=C/c3ccc(O[C@@H]4O[C@H](CO)[C@@H](O)[C@H](O)[C@H]4O)cc3O)c2)[C@H](O)[C@@H](O)[C@@H]1O [Mulberroside A] | 94.5% and 95.1% | 98.2 | 95.3 | 101 | 97.3 | 97.6 | 97.1 | 105 |
| CC(C)N(CCCCOCC(=O)NS(C)(=O)=O)c1cnc(-c2ccccc2)c(-c2ccccc2)n1 [Selexipag] | 110% and 100% | 100 | 97 | 109 | 97.6 | 98.2 | 96.9 | 109 |
| Nc1ncn([C@@H]2O[C@H](CO)[C@@H](O)[C@H]2O)c(=O)n1 [Azacitidine (Vidaza)] | 47.4% and 45.7% | 52.2 | 45.5 | 52.8 | 45.7 | 40.3 | 35.8 | 34.3 |
| COc1cccc(C(N)=O)c1 [3-Methoxybenzamide] | 106% and 99.6% | 111 | 104 | 102 | 103 | 107 | 101 | 115 |
| Cc1ccc(-c2nn(C(C)(C)C)c3ncnc(N)c23)cc1 | 64.5% and 82.4% | 63.5 | 99.2 | 102 | 58.6 | 85.9 | 82 | 78.6 |
| C/C=C(/C)C(=O)O[C@H]1[C@@H](OC(C)=O)c2c(ccc3ccc(=O)oc23)OC1(C)C [(+)-Praeruptorin A] | 92.3% and 98.4% | 90.2 | 84.5 | 93.9 | 82.8 | 93.3 | 90.3 | 104 |
| CC1(N)CCN(c2cnc(-c3cccc(Cl)c3Cl)c(N)n2)CC1 [SHP099 hydrochloride] | 64.7% and 71.4% | 71.9 | 96 | 106 | 29.6 | 22.8 | 25.4 | 38.7 |
